Hits are enriched below; roughly 2.6% of the tested compounds scored in any of these assays.
Cruzain inh Det = blocks cruzain activity in presence of Triton detergent; P25779; AID 1478; actives 0.43% (n = 200,000); purified cruzain, Z-FR-AMC fluorescence, 0.01% Triton; Potency, µM, without a hit: max response, negative = inhibition, usual class: inhibitors;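 also: plate controls were neutral wells for no effect and buffer without enzyme for full effect; nearly all actives have a fitted effect of over 40% in size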
Target sequence (P25779 123-467 limits assumed): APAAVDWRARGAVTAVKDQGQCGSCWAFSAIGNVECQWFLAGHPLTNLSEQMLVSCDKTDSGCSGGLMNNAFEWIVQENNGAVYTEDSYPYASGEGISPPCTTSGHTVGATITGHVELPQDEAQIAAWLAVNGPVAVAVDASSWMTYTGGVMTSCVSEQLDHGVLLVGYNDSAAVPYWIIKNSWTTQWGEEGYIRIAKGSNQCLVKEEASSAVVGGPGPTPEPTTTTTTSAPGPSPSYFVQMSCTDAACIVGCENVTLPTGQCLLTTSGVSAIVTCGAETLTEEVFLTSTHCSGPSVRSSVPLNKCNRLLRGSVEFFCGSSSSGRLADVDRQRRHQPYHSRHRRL
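In this qHTS format, compounds are incubated with 1.5 nM cruzain for 15 min at room temperature before 2 uM Z-FR-AMC is added. Release of AMC is followed at 360/450 nm, and progress is taken as the 60 s fluorescence difference.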
Cruzain inh noDet = cruzain (T. cruzi) inhibition without detergent; Potency, µM, without a hit: max response, negative = inhibition, usual class: inhibitors; actives 2.3% (n = 200,000); purified cruzain, Z-FR-AMC fluorescence, no detergent; AID 1476; P25779;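 also: plate controls were enzyme without inhibitor for no effect and buffer without enzyme for full effect; nearly all actives have a fitted effect of over 40% in size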
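Purified cruzain at 1.5 nM, pre-incubated 15 min with compound at room temperature in 100 mM sodium acetate pH 5.5, 5 mM DTT, 0.00005% Triton X-100. Reaction started with 2 uM Z-FR-AMC; AMC fluorescence increase over 60 s gives rate.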
* marks the source's active call; other numbers are inactive results; u = inconclusive. Calls follow the shape of the dose curve; as a rule, active = well fitted curve in the direction sought with a large enough effect; inconclusive = small, poorly fitted or top-dose-only effect, or another doubt; inactive = no such curve, though single readings can be large; an effect the other way counts as inactive or inconclusive. Potency is read from the fitted curve at half-maximal effect.

SMILES | Cruzain inh Det | Cruzain inh noDet
COc1cc(C2C(C#N)=C(N)Oc3c2ccc2ccccc32)ccc1OCC(=O)Nc1ccccc1C (stereo not drawn) | 1% | 13µM*
Cc1ccc(C2Nc3cccc4cccc(c34)N2)s1 | -8% | 20µM*
CCOCCCNC(=O)C1CCN(c2nc3ccc(Cl)cc3[nH]2)CC1 | -5% | -9%
Cc1ccc(C(=O)COC(=O)CNC(=O)c2ccc(N3C(=O)c4ccccc4C3=O)cc2)cc1C | -2% | -7%
CCc1cccc(C)c1NC(=O)c1cc(S(=O)(=O)N2CCOCC2)cn1C | -2% | 1%
Cc1ccccc1OCC(=O)Nc1sc(C(=O)Nc2cccc(C)c2C)c(C)c1C#N | 5% | 7.9µM*
COc1ccc(CNc2cc(-c3ccccc3Cl)ncn2)c(OC)c1 | -4% | 1%
Fc1ccc(N2CCN(c3ncnc4onc(-c5ccc(Cl)cc5)c34)CC2)cc1 | -8% | 4%
CCOC(=O)c1c(-c2ccccc2)csc1NC(=O)c1cc2ccccc2oc1=O | -3% | 16µM*
CCCCOc1ccc(C(=O)Nc2cc(-c3cn4cccnc4n3)ccc2OC)cc1 | 1% | -3%
COc1cccc(Cn2c(Oc3cc(C)cc(C)c3)nc3c2c(=O)n(C)c(=O)n3C)c1 | -7% | 20%
COc1ccc(/C=N/NC(=O)COc2ccccc2-c2ccccc2)cc1 | -6% | 7%
COc1ccc2nc(NC(=O)CSc3nc4ccccc4o3)sc2c1 | 5% | -18%
CCc1ccc(C2=C/C(=C/c3cccnc3)C(=O)O2)cc1 | -10% | 3%
N=C1/C(=C\c2ccc(SCc3ccco3)o2)C(=O)N=C2SC=NN12 | -20% | u
Cc1cc(C)nc(N/N=C/C2=C(N3CCOCC3)C(=C\c3ccc(Cl)cc3)/CC2)n1 | -10% | -21%
O=C(/C=C/c1ccc(Br)cc1)c1ccc(NC(=O)c2ccco2)cc1 | -6% | -12%
O=C(CC1N=C2c3ccccc3N=C(SCC(=O)Nc3ccc(F)cc3)N2C1=O)NCc1ccc2c(c1)OCO2 (stereo not drawn) | -3% | -3%
O=c1cnc2cnc(Nc3ccccc3)nc2n1C[C@H]1CCCO1 | -4% | -5%
Cc1cccc(Cn2c(=O)n(Cc3ccccc3)c(=O)c3c2c2cc(C)ccc2n3C)c1 | -1% | u
COc1ccccc1C(=O)Nc1nnc(SCC(=O)Nc2ccc3c(c2)oc2ccccc23)s1 | 2% | 13µM*
Cc1cc(C)c2oc(-c3ccc(NC(=O)c4cc(Br)ccc4Cl)cc3)nc2c1 | -1% | 2.5µM*
C[C@@H](CN(C)C)CN1c2ccccc2CCc2ccccc21 | -3% | -6%
Cc1ccc(C2=N/C(=C\c3c(C)nn(-c4ccccc4)c3N3CCCC3)C(=O)O2)cc1 | 1µM* | 1.6µM*
N#C/C(=C\c1cn(Cc2ccc(F)cc2)c2ccccc12)C(=O)NCc1ccco1 | -12% | u
SMILES | Cruzain inh Det | Cruzain inh noDet
CCOC(=O)c1c(NC(=O)C(=O)N/N=C/c2ccccc2O)sc2c1CCCCC2 | 2% | 7.9µM*
O=C1CC(c2ccc(F)cc2)c2c(c3ccccc3[nH]c2=O)O1 (stereo not drawn) | -3% | -15%
CC(Oc1ccccc1)C(=O)Nc1nc2ccc(S(N)(=O)=O)cc2s1 (stereo not drawn) | -4% | -7%
CCOC(=O)c1c(NC(=O)CSc2nc3ccccc3c(=O)n2-c2ccc(F)cc2)sc(C(C)=O)c1C | -5% | 7.9µM*
Cc1sc(NC(=O)C2CCCC2)c(C#N)c1C | -18% | -17%
Cc1ccc2occ(CC(=O)N(Cc3ccc(Cl)cc3)Cc3ccco3)c2c1 | -5% | u
CCc1ccc(NC(=O)CCn2c(=O)oc3ccccc32)cc1 | -1% | 1.3µM*
Cc1cc2cc3c(cc2nc1SCC(=O)Nc1nc(C)c(C)s1)OCO3 | 5% | 32µM*
Cc1ccc(-c2nc3n(n2)C(c2ccccc2C)C=C(c2ccc(Cl)cc2)N3)cc1 (stereo not drawn) | -21% | 9%
COc1ccc(OC)c(NC(=O)CSc2nc3ccccc3cc2Cc2ccccc2)c1 | 2% | 20µM*
CC1CCC2(CC1)NC(=O)N(CC(=O)Nc1nc(-c3ccc(F)cc3)cs1)C2=O (stereo not drawn) | 6% | 25µM*
Cc1c(Cc2ccccc2)c(=O)oc2c(CN(C)C)c(O)c(Cl)cc12 | 20µM* | u
C/C(CC(=O)Nc1ccc(OCc2ccccc2)cc1)=N\NC(=O)C(=O)Nc1ccc(C)c(Cl)c1 | 1% | 7.9µM*
Cc1ccc(C2=N/C(=C\c3cccnc3)C(=O)O2)cc1 | 14µM* | 13µM*
Cc1ccccc1NC(=O)c1c(C)oc2ccc(O)c(CN(C)Cc3ccccc3)c12 | -5% | -26%
CC(=O)c1cc(-c2ccccc2)n(CCC(=O)Nc2nc3c(C)cccc3s2)c1C | 1% | -5%
Cc1ccccc1-c1cc(-c2ccccc2O)n[nH]1 | -10% | -14%
Cc1cc(/C=C(\C#N)C(=O)Nc2ccc(Cl)cc2)c(C)n1-c1ccc(N2CCOCC2)c([N+](=O)[O-])c1 | -6% | 7.9µM*
COc1ccc(NC(=O)CSc2ncc(-c3ccc(F)cc3)n2Cc2ccco2)cc1 | -9% | 25%
CCOc1ccc(NCc2nnc(SCC(=O)Nc3nc(-c4ccccc4)cs3)n2-c2ccccc2)cc1 | 1% | 25µM*
O=C(CSc1nc(Cc2ccccc2)nc2ccccc12)Nc1nc2c(s1)CCCC2 | -9% | 25µM*
CCc1ccccc1NC(=O)CCC(=O)OCC(=O)c1ccc(-c2ccccc2)cc1 | -2% | 16µM*
Fc1ccc(Cn2ccc(-c3cnc(-c4ccccc4)s3)n2)cc1 | 1% | 0%
CC(=O)N[C@H]1C(O[C@@H]2O[C@H](C[C@@H](O)[C@H]3O[C@@H](N4CCC(=O)NC4=O)[C@H](O)[C@@H]3O)[C@H](O)[C@H](O)[C@H]2NC(=O)/C=C/CCCCCCCCCCC(C)C)OC(CO)[C@@H](O)[C@@H]1O (stereo partly drawn) | -1% | u
CN(C)c1nc(N2CCOCC2)nc(N(c2ccccc2)c2ccccc2)n1 | -1% | u
SMILES | Cruzain inh Det | Cruzain inh noDet
COc1cccc(N(C(=O)c2ccco2)c2nc(-c3sc(NC(=O)c4ccco4)nc3C)cs2)c1 | -3% | u
CCC(=O)N1CCc2cc(Br)cc(S(=O)(=O)CCC(=O)Nc3ccccc3C)c21 | 1% | -1%
O=C(Nc1ccccc1N1CCN(c2ccc(F)cc2)CC1)c1ccccc1 | 1% | u
Cc1ccc(Cl)cc1N1CCN(C(=O)c2noc3c2CCCC3)CC1 | -6% | 9%
Cc1cccc(CNS(=O)(=O)c2ccc3[nH]c(=O)ccc3c2)c1 | -1% | -9%
Cc1[nH]nc(-c2ccc(OCc3cnn(-c4ccccc4)c3)c(C)c2O)c1Oc1ccccc1 | 8% | 13µM*
Cn1c(=O)oc2cc(S(=O)(=O)N3CCC(C(=O)N4CCN(c5ccc(Cl)cc5)CC4)CC3)ccc21 | -3% | u
CC(C)CCn1c(=O)c2sccc2n2c(CCCC(=O)NC(C)c3ccccc3)nnc12 (stereo not drawn) | 0% | 7%
O=C(/C=C1\SC(=O)N(CC(=O)Nc2ccc(Cl)cc2)C1=O)Nc1ccc(F)cc1 | -3% | u
CC(=O)[C@@H]1[C@@H]2C(=O)N(C3CCCCC3)C(=O)[C@@H]2C2c3ccccc3C=CN21 (stereo partly drawn) | 1% | -15%
COc1ccc(Oc2ncc3nc(-c4ccc(OC)cc4)c(=O)n(Cc4cccs4)c3n2)cc1 | 0% | 8%
